Measured values published in PubChem BioAssay AID1159580 (chemical genetic matrix, 2015).
Screen size: about 5,500 compounds; about 2,000 (36%) were called active. Inconclusive results (about 18%) are left out. Rule as the data show it: active = normalized growth mostly below about 0.91 (no sharp cut-off); inconclusive = no clear call, values can overlap the other calls; inactive = mostly above about 0.92. This is one part of the list.

Test: chemical genetic growth profiling, strain panel (AID 1159580);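 also: tested at 20 µM; growth read once vehicle control cultures reached saturation at 30 °C; 1 = growth at the plate median or of vehicle wells; lower values mean less growth of the strain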
Details: S. cerevisiae deletion strains, growth OD

Measured: normalized growth

O=C1C(NCc2ccccc2)=C(NCc2ccccc2)C(=O)c2ccccc21
inactive: locus YAR019C, strain CDC15, hits give low values 0.929 | locus YBL105C, strain PKC1, hits give low values 0.915 | locus YBR135W, strain CKS1, hits give low values 0.918 | locus YBR136W, strain MEC1, hits give low values 0.913 | locus YBR160W, strain CDC28, hits give low values 0.92 | locus YDL017W, strain CDC7, hits give low values 0.922 | locus YDL028C, strain MPS1, hits give low values 0.904 | locus YDL101C, strain DUN1, hits give low values 0.916 | locus YDL108W, strain KIN28, hits give low values 0.897 | locus YDL132W, strain cdc53, hits give low values 0.907 | locus YDL214C, strain PRR2, hits give low values 0.869 | locus YDR052C, strain DBF4, hits give low values 0.931 | locus YDR054C, strain cdc34, hits give low values 0.921 | locus YDR477W, strain SNF1, hits give low values 0.839 | locus YER123W, strain YCK3, hits give low values 0.845 | locus YER133W, strain GLC7, hits give low values 0.839 | locus YFL009W, strain cdc4, hits give low values 0.902 | locus YFL029C, strain CAK1, hits give low values 0.913 | locus YFR003C, strain YPI1, hits give low values 0.912 | locus YFR019W, strain FAB1, hits give low values 0.942 | locus YGR040W, strain KSS1, hits give low values 0.825 | locus YGR052W, strain FMP48, hits give low values 0.893 | locus YGR092W, strain DBF2, hits give low values 0.744 | locus YHR030C, strain SLT2, hits give low values 0.885 | locus YHR079C, strain IRE1, hits give low values 0.979 | locus YHR082C, strain KSP1, hits give low values 0.883 | locus YHR205W, strain SCH9, hits give low values 0.931 | locus YIL147C, strain SLN1, hits give low values 0.895 | locus YJL095W, strain BCK1, hits give low values 0.886 | locus YJL128C, strain PBS2, hits give low values 0.885 | locus YJL157C, strain FAR1, hits give low values 0.833 | locus YJR066W, strain TOR1 (second series), hits give low values 0.775 | locus YJR066W, strain TOR1, hits give low values 0.879 | locus YKL048C, strain ELM1, hits give low values 0.829 | locus YKL067W, strain YNK1, hits give low values 0.862 | locus YKL101W, strain HSL1, hits give low values 0.875 | locus YKL193C, strain SDS22, hits give low values 0.906 | locus YKL203C, strain TOR2, hits give low values 0.84 | locus YLR113W, strain HOG1, hits give low values 0.895 | locus YLR133W, strain CKI1, hits give low values 0.856 | locus YLR403W, strain SFP1, hits give low values 0.802 | locus YML070W, strain DAK1, hits give low values 0.871 | locus YMR001C, strain CDC5, hits give low values 0.896 | locus YMR205C, strain PFK2 (second series), hits give low values 0.878 | locus YMR277W, strain FCP1, hits give low values 0.903 | locus YNL006W, strain LST8, hits give low values 0.923 | locus YNL020C, strain ARK1, hits give low values 0.845 | locus YNL161W, strain CBK1, hits give low values 0.922 | locus YNL183C, strain NPR1, hits give low values 0.904 | locus YNL222W, strain SSU72, hits give low values 0.925 | locus YNL307C, strain MCK1 (second series), hits give low values 0.842 | locus YOL078W, strain AVO1, hits give low values 0.911 | locus YOL136C, strain PFK27, hits give low values 0.884 | locus YOR061W, strain CKA2, hits give low values 0.817 | locus YOR119C, strain RIO1, hits give low values 0.784 | locus YOR231W, strain MKK1, hits give low values 0.954 | locus YOR329C, strain SCD5, hits give low values 0.935 | locus YPL031C, strain PHO85, hits give low values 0.837 | locus YPL153C, strain RAD53, hits give low values 0.826 | locus YPL204W, strain HRR25, hits give low values 0.827 | locus YPL209C, strain IPL1, hits give low values 0.934 | locus YPL256C, strain CLN2, hits give low values 0.986 | locus YPR025C, strain CCL1, hits give low values 0.93 | locus YPR106W, strain ISR1, hits give low values 0.899 | locus YPR111W, strain DBF20, hits give low values 0.91 | strain NNK1, hits give low values 0.902 | strain TSCII, hits give low values 0.907
active: locus YDR226W, strain ADK1, hits give low values 0.893 | locus YFR028C, strain CDC14, hits give low values 0.881 | locus YJR016C, strain ILV3, hits give low values 0.898 | locus YNL207W, strain RIO2, hits give low values 0.874
